{
  "source": "PubChem BioAssay AID493169",
  "about": "(National Center for Advancing Translational Sciences (NCATS), 2011)",
  "note": "Inconclusive results are not listed. Active and inactive are the calls of the source. Calls follow the shape of the dose curve; as a rule, active = well fitted inhibition curve with a large enough effect; inconclusive = small, poorly fitted or top-dose-only effect; inactive = flat fitted curve, though single readings scatter. % is scaled to controls: 0 for no effect and ±100 for the full control effect; potency is read from the fitted curve at half-maximal effect.",
  "data": [
    {"experiment": "CHOP2 Reporter Counterscreen Assay for Inhibitors of Ubiquitin-specific Protease USP2a;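 also: activated enterokinase alone at 50 pM in a cell-free format rather than USP2a or CHOP2; nearly all actives have a fitted effect of over 55% in size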", "conditions": "purified enterokinase, fluorogenic substrate, 485/531 nm; series mostly up to 38.3 µM; activity change, negative = inhibition: at the top concentration", "outline": "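Cell-free counterscreen with pre-activated enterokinase alone (50 pM final) in 20mM Tris-HCl pH 8.0, 2mM CaCl2, 2mM beta-mercaptoethanol, 0.05% CHAPS; compound preincubation 30 min RT, reporter substrate 25nM final, fluorescence read after 10 min (Ex 485/Em 531).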", "values": [
      {"compound": "O=C1S/C(=C\\C=C\\c2ccco2)C(=O)N1c1ccc(O)cc1", "Potency": "10 µM (active)"},
      {"compound": "O=C(Oc1ccccc1C(=O)Nc1ccccc1)c1ccccc1Br", "activity change, negative = inhibition": "-2.06% (inactive)"},
      {"compound": "O=C(CCn1c(=O)c2ccccc2n(Cc2ccccc2)c1=O)NCc1ccc2c(c1)OCO2", "activity change, negative = inhibition": "-8.97% (inactive)"},
      {"compound": "COc1cccc(N2C(=O)C3CCCN3C2c2ccc(N(C)C)cc2)c1", "note": "(configuration not stated)", "activity change, negative = inhibition": "1.86% (inactive)"},
      {"compound": "CC1=NN(C(=O)c2csc(C)c2C)C(O)(C(F)(F)F)C1", "note": "(configuration not stated)", "activity change, negative = inhibition": "0.112% (inactive)"},
      {"compound": "COc1cc(C(=O)OC2CCCCC2=O)cc(OC)c1C", "note": "(configuration not stated)", "activity change, negative = inhibition": "-5.18% (inactive)"},
      {"compound": "CCOc1cc(/C=C2\\C(=O)N(c3nc(-c4ccc(Br)cc4)cs3)N=C2c2ccccc2)ccc1O", "Potency": "4.47 µM (active)"}
    ]}
  ]
}
